# The list is not random: actives were taken first. Their share in the collection is about 2.2%.
# TLR4-MyD88 BLA: TLR4-MyD88 interaction inhibition in cells; O00206+Q99836; HeLa CL3-4 TLR4/MyD88 BLA complementation, FRET ratio; inhibition, % at 8.4 µM; hit rate 0.18% among 200,000; in the data active = inhibition above about 25%;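 note: 0% = vehicle and 100% = reference inhibitor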
# NOD2 RIPK2 PPI: inhibitors of human NOD2-RIPK2 interaction. O43353. CHO BLA complementation NOD2-RIPK2, CCF4 ratio. inhibition, % at 4.98 µM. hit rate 0.38% among 360,000; in the data active = inhibition above about 21%;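 note: 0% = vehicle only and 100% = reference blocker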
# Target sequence (O43353 whole entry, looked up): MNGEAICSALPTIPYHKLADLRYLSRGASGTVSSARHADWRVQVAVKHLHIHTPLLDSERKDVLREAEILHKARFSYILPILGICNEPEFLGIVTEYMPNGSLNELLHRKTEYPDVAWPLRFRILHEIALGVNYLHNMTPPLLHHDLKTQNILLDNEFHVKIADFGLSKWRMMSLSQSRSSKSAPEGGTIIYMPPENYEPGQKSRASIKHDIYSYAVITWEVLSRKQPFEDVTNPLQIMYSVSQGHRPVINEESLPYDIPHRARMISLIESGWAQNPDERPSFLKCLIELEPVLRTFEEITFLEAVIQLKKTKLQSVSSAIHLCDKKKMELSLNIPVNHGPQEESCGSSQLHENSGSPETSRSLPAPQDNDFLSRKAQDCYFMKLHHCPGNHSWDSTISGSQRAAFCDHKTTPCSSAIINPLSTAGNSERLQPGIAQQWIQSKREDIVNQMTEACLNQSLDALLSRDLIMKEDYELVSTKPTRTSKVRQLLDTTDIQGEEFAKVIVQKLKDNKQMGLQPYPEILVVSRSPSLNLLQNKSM
# GRK2 inh: blocks RNA aptamer binding to human GRK2 | inhibition of aptamer binding, % at 10 µM | hit rate 0.59% among 330,000 | bead flow cytometry, FAM-aptamer displacement from GRK2 | AID 488847 | P25098;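 active = inhibition of aptamer binding above 40%, roughly 3 SD of noise, on plates passing a quality check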;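 note: median bead fluorescence of bound FAM aptamer so fluorescent compounds give negative values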
# TMEM16A act: activates or potentiates the mouse TMEM16A chloride channel. Q8BHY3. HEK293 TMEM16A/YFP-H148Q/I152L, iodide quench fluorescence; hits give low values. B-score at 10 µM. hit rate 0.3% among 340,000;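 active = fluorescence-ratio B-score plate-corrected deviation score at least 3 library SD below zero, with starting fluorescence score within 5 deviations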;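 note: channel opened by trigger with iodide after compound preincubation; score built on the fluorescence ratio of max minus min over baseline; more negative score means more quench and so TMEM16A activation or potentiation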
# TLR9-MyD88 block: blocks human TLR9 binding to MyD88. Q9NR96+Q99836. CHO BLA complementation TLR9-MyD88, CCF4 FRET ratio. inhibition, % at 4.98 µM. hit rate 0.21% among 340,000. AID 504734;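 active = inhibition above the mean over all tested compounds plus 3 SD, cut at about 21% in these data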;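 note: 0% = DMSO only wells and 100% = clavulanate BLA inhibitor control wells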
# ANO1 block: inhibitors of mouse TMEM16A calcium-activated chloride channel; hit rate 1.2% among 310,000; Q8BHY3; normalized B-score (activity score, 25-100; higher = stronger inhibition) at 10 µM; AID 588511; HEK293 TMEM16A/YFP iodide influx fluorescence, ionomycin;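 active = ratio plate-corrected score three or more library SD toward inhibition, starting fluorescence score within five deviations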;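 note: score derived from kinetic fluorescence span divided by baseline fluorescence per well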
# TMEM16A reconf: TMEM16A (mouse) chloride channel inhibition, re-confirmation; shares compounds with ANO1 block; HEK293 TMEM16A/YFP-H148Q, iodide quench fluorescence; ionomycin added to raise cell calcium; inhibition, % at 10 µM; hit rate 39% among 2,300; AID 652189;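 active = mean duplicate percent inhibition, scaled so buffer wells are 0 and the reference blocker 100, over three buffer SD above buffer mean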
# TMEM16A Ca cntr: alters calcium mobilization in TMEM16A HEK293 cells, counter-screen | shares compounds with ANO1 block | TMEM16A/YFP HEK293, Fluo4 calcium mobilization | calcium response (% of ionomycin), % at 10 µM | hit rate 2% among 2,300 | AID 652231;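 active = duplicate-averaged calcium signal over 20% of the ionomycin maximum, relative to buffer baseline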;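 note: each well's signal is peak minus trough fluorescence divided by its pre-addition baseline; 0% = buffer wells and 100% = ionomycin wells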
# YFP-HEK293 quench: parental YFP-HEK293 iodide quench counter-screen activity | shares compounds with ANO1 block | ionomycin | YFP ratio F(max-min)/F0 at 10 µM | 2,300 tested, under 10 active;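 active = yellow fluorescent protein signal ratio exceeding the buffer control mean by over 5 SD of those controls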;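 note: ratio is mean of duplicate wells from kinetic YFP trace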
# ClC-1 inh: rat ClC-1 inhibition, TMEM16A specificity screen. ratio percent, % at 10 µM. shares compounds with ANO1 block. CHO ClC-1-YFP, iodide influx fluorescence quench; iodide control reads 0, buffer control 100. AID 652236. 2,300 tested, under 10 active;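 active = duplicate-mean ratio percent above the mean of iodide-only control wells, which defines zero, plus 5 of their SD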;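 note: higher percent means stronger block of ClC-1 iodide influx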
# An asterisk follows results filed as active; i = inactive; nt = no result shown; ! = repeats disagree.
SMILES,TLR4-MyD88 BLA,NOD2 RIPK2 PPI,GRK2 inh,TMEM16A act,TLR9-MyD88 block,ANO1 block,TMEM16A reconf,TMEM16A Ca cntr,YFP-HEK293 quench,ClC-1 inh
CCOc1ccc(NC(=O)CCS(=O)(=O)c2ccc3c(c2)CCCN3C(C)=O)cc1,-5.0,-0.6,4.0,nt,-11.0,i,nt,nt,nt,nt
COc1ccc(-c2ccc3c(c2)c(Sc2ccccc2)c(-c2ccccc2)n3C)cc1,nt,-1.4,nt,nt,nt,nt,nt,nt,nt,nt
Cc1ccc(-c2c(CC(=O)O)c(C)nc3sc4c(c23)CCCC4)cc1,nt,-6.4,2.0,i,3.4,i,nt,nt,nt,nt
CC(=O)N1c2ccc(S(=O)(=O)NCC3CCC(C(=O)Nc4cc(C)ccn4)CC3)cc2CC1C (centres undefined),nt,0.0,0.0,i,4.6,i,nt,nt,nt,nt
Cc1[nH]c2ccccc2c1C(=O)CSC(=S)N(C)C1CCCCC1,-2.9,7.6,6.0,i,1.0,i,nt,nt,nt,nt
CCOc1ccc(CONS(=O)(=O)c2ccc(NC(C)=O)cc2)cc1Cl,-1.9,5.4,2.0,i,-6.1,25*,23.0%*,i,-1.08,-7.5
O=C(NCc1cccnc1)/C(=C/c1ccc(-c2cccc(C(F)(F)F)c2)o1)NC(=O)c1ccccc1,6.8,1.7,2.0,i,0.7,i,nt,nt,nt,nt
O=C(NCCCNC(=O)c1cnccn1)c1ccc(Br)cc1,nt,-6.0,0.0,i,-8.1,i,nt,nt,nt,nt
COc1ccc(-c2nc(SCc3ccccc3)n(S(C)(=O)=O)n2)cc1,10.7,-1.9,1.0,i,4.5,i,nt,nt,nt,nt
O=C(Nc1nc(-c2nc3ccccc3s2)cs1)c1ccco1,11.2,-5.4,0.0,i,-2.7,i,nt,nt,nt,nt
CC1CCN(c2oc(Cc3cccc4ccccc34)nc2C#N)CC1,-18.1,-9.3,nt,i,5.7,25*,i,i,-1.11,-10.5
Cc1ccc(-c2noc(CCCC(=O)NC3CCCCC3)n2)cc1,nt,-6.7,0.0,i,-3.9,25*,i,i,-1.2,-16.5
Cc1cccc(OCCCSc2nc3ccccc3[nH]2)c1,4.4,4.3,2.0,i,-1.4,100*,17.0%*,i,-1.12,-8.5
Cc1ccc(N2CCN(S(=O)(=O)c3ccc(Cl)s3)CC2C)cc1 (centres undefined),nt,0.0,0.0,i,5.7,25*,i,i,-0.81,-10.5
Cc1ccc(CC(=O)Nc2ccncc2)cc1,-0.3,-1.3,2.0,i,6.0,i,nt,nt,nt,nt
CCCCC(=O)Oc1c(S(=O)(=O)c2ccccc2)c(C)nn1C(C)(C)C,nt,-4.4,0.0,i,-1.9,25*,i,i,-0.931,-4.5
O=C(NCCc1ccc(Cl)cc1)C1CCN(c2cnccn2)CC1,0.8,-5.6,2.0,i,5.7,100*,i,i,-0.988,-15.0
COc1ccc(C(C)(O)c2nc(-c3cccc(C(F)(F)F)c3)cs2)cc1 (centres undefined),nt,3.9,nt,nt,nt,nt,nt,nt,nt,nt
O=C(CSc1nnnn1-c1ccc(C(=O)O)cc1)NC1CC1,nt,2.1,5.0,i,-6.1,i,nt,nt,nt,nt
O=C(COC(=O)Cc1ccc(Cl)cc1)NCc1ccc(Cl)cc1,nt,1.9,nt,nt,-6.0,nt,nt,nt,nt,nt
CCOC(=O)c1c(NC(=O)c2nn(CC)cc2Br)c(C#N)nn1-c1ccccc1,4.2,-7.5,0.0,i,7.4,100*,i,i,-0.915,-10.0
N#CC1=C(N)N2C(=C(C#N)C1c1ccc(Br)cc1)Nc1ccccc12 (centres undefined),11.4,nt,0.0,nt,nt,25*,16.5%*,i,-1.07,-16.5
CN(CC(=O)Nc1ccc(Cl)cc1)C(=O)c1cccc(S(=O)(=O)N2CCN(Cc3ccccc3)CC2)c1,nt,6.0,2.0,i,-4.6,25*,i,i,-1.12,-9.0
O=C(CSc1nc2ccccc2o1)Nc1nc(-c2ccccc2)cs1,-6.7,-1.5,4.0,i,2.3,100*,47.5%*,i,-0.843,-12.0
Cc1sc2nc(SCc3ccc(C(=O)O)cc3)n(Cc3ccco3)c(=O)c2c1C,nt,-3.3,3.0,i,-7.2,25*,30.5%*,i,-1.01,-24.5
SMILES,TLR4-MyD88 BLA,NOD2 RIPK2 PPI,GRK2 inh,TMEM16A act,TLR9-MyD88 block,ANO1 block,TMEM16A reconf,TMEM16A Ca cntr,YFP-HEK293 quench,ClC-1 inh
Cc1ccc(-c2nnc(N3CCN(c4ccccn4)CC3)c3ccccc23)cc1,-7.0,-1.9,3.0,i,-3.4,25*,27.5%*,i,-0.99,-17.0
N=c1oc2ccc3ccccc3c2cc1C(N)=S,1.3,7.3,1.0,i,-2.6,i,nt,nt,nt,nt
CCO[C@@H]1OC(C(N)=O)=C[C@H](c2coc3ccccc3c2=O)[C@H]1CCCO,nt,-4.8,2.0,i,-3.5,25*,i,i,-0.996,-8.5
CC(C)(C)C1CCc2c(sc(NC(=O)C3CC=CCC3C(=O)O)c2C#N)C1 (centres undefined),3.2,-3.7,6.0,i,-3.6,100*,21.0%*,i,-1.11,-19.5
COc1ccc(-c2nnn(Cc3ccccc3)n2)cc1OC,nt,5.1,0.0,i,-8.4,i,nt,nt,nt,nt
CC1(C)C(CO)=CC(=O)C2=C1SCC(=O)N2,-0.8,-3.2,3.0,i,2.9,100*,i,i,-1.08,1.5
CCCCN(C)c1c(C)nc2ccc(C(=O)Nc3cc(-c4ccccc4)ccc3OC)cn12,nt,-3.0,nt,nt,nt,nt,nt,nt,nt,nt
Cc1cccc(NC(=O)CN2C(=O)S/C(=C\c3ccc(O)c([N+](=O)[O-])c3)C2=O)c1,-22.6,-5.3,0.0,i,10.7,i,nt,nt,nt,nt
COc1ccccc1NC(=O)C(C)OC(=O)C1CCC(C(C)(C)C)CC1 (centres undefined),nt,-3.0,1.0,i,-2.6,100*,i,i,-0.926,-4.0
CCOC(=O)[C@]12CCCC=C1N(CCC1=CCCCC1)C(=O)[C@H](CC(=O)NCc1ccccc1)C2,nt,-1.4,nt,nt,nt,nt,nt,nt,nt,nt
CC(=O)c1ccccc1OCc1ccc(S(=O)(=O)Cc2ccccc2)cc1,nt,-3.7,0.0,i,-8.7,25*,34.0%*,i,-0.62,-13.5

# Bioassay records from PubChem BioAssay.
